Data on 11 compounds can be found in ChEMBL document CHEMBL3988442, “University of Dundee, Small-Polar-MMV Screening Library” (2021).

Each structure is given as a SMILES string. For some of these results: Measured potencies and affinities stand elsewhere.

What all share (design): scale not given: direction of the effect not stated beside the values
Experiment [1] deals with Protein translocase subunit SecA (Escherichia coli (strain K12)) (UniProt P10408). In words: Assay to Identify E. coli SecA ATPase Inhibitors. It is filed as functional. The settings on record: 30 µM.
Chain of Protein translocase subunit SecA (Escherichia coli (strain K12)) (P10408 whole entry): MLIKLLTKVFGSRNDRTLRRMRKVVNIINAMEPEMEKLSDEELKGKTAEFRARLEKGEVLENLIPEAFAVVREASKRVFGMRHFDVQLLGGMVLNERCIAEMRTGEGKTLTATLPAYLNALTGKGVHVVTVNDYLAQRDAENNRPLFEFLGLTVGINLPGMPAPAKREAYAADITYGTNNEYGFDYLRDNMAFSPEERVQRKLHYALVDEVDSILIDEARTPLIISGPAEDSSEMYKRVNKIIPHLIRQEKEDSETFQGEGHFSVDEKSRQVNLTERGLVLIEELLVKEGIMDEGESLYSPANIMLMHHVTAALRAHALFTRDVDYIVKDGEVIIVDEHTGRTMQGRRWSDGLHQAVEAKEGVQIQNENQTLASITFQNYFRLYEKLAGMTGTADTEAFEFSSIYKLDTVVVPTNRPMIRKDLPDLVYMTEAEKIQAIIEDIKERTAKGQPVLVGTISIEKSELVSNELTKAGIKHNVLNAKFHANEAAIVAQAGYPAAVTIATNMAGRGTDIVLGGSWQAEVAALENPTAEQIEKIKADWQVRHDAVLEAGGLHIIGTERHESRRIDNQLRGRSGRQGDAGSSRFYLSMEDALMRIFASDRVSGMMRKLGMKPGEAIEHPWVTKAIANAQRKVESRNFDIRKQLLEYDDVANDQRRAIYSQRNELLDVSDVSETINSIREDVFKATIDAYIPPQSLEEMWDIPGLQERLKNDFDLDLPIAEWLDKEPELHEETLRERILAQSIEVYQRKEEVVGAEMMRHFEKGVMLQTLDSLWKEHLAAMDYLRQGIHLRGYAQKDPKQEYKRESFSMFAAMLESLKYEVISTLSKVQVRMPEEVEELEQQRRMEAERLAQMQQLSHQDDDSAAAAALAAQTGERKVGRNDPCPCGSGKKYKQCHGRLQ
The target in experiment [2] is T1, Ubiquitin-activating enzyme e1, putative (Leishmania donovani (strain BPK282A1)) (UniProt E9BSI1).
T1 sequence (whole entry): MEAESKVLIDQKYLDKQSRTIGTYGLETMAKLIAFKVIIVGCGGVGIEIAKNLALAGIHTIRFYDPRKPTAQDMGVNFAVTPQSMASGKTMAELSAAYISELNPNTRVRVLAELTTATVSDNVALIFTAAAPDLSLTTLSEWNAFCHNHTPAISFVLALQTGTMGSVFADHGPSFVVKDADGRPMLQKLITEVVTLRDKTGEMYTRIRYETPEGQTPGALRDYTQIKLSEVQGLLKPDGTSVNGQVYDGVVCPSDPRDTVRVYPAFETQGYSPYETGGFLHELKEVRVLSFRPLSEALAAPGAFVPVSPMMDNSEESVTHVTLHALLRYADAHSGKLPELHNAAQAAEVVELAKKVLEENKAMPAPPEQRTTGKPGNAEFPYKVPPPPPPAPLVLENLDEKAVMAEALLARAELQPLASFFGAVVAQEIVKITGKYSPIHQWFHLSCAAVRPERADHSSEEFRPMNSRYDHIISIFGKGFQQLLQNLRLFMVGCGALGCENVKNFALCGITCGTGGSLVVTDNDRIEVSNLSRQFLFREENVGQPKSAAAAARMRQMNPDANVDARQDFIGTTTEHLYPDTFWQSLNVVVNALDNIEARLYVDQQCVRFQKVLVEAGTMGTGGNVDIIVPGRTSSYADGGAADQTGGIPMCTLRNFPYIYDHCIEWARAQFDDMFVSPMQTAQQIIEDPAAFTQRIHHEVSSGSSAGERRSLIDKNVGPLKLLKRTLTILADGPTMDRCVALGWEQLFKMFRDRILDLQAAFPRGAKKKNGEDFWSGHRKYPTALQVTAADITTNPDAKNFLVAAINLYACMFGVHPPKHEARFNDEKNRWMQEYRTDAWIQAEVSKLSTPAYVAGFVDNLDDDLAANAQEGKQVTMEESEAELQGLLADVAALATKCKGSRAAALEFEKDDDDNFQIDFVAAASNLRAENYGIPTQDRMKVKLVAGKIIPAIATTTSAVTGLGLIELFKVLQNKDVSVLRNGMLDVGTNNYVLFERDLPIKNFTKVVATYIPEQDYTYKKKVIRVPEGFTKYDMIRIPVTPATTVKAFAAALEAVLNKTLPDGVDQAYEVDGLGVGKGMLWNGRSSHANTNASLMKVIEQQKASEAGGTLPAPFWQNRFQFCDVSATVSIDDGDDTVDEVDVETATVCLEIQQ
In words: Leishmania donovani Ubiquitin Activating Enzyme (LdE1). Type of experiment: functional. The settings on record: 30 µM.

The target of experiment [3] is AMP-activated protein kinase, AMPK (Homo sapiens) (UniProt P54646+O43741+P54619+Q9UGJ0+Q9Y478+Q13131+Q9UGI9). In words: AMP-dependent Kinase enzyme assay. An in vitro enzyme assay that detects ADP turnover that is directly proportional to AMPK activity. This uses naive AMPK that is activated during the assay with MK-8722. It is filed as functional. The settings on record: 30 µM.

Experiment [4] addresses Sialic acid-binding Ig-like lectin 9 (Homo sapiens) (UniProt Q9Y336). The experiment can be described thus: Hs-Siglec9 ALPHAscreen SOP 20170721. As to conditions: 10 µM.
The subject of experiment [5] is Trypanosoma cruzi. In words: Trypanosoma cruzi phosphomannomutase and mannose-1-phosphate guanylyltransferase assay. Type of experiment: functional. As to conditions: 10 µM.
For experiment [6], the target named is T2, Arginase-2, mitochondrial (Homo sapiens) (UniProt P78540).
T2 sequence (whole entry): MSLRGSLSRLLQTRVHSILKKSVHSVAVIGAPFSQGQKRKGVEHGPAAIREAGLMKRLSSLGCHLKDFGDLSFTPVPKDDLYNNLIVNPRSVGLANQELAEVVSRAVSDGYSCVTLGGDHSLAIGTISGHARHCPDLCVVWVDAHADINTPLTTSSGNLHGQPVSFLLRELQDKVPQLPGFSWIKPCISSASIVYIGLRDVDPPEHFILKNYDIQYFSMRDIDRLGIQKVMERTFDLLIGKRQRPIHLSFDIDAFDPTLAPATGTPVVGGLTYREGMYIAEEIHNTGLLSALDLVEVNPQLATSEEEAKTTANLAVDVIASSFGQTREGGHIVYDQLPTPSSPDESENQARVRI
The experiment can be described thus: in vitro enzyme assay to detect the production of urea directly proportional to the activity of Arginase II. Note: in the data most compounds retested in dose-response had high values. Type of experiment: functional. The settings on record: 33.3 µM.

Experiment [7] deals with T3, Proteasome subunit beta (Trypanosoma cruzi) (UniProt O96673).
T3 sequence (whole entry): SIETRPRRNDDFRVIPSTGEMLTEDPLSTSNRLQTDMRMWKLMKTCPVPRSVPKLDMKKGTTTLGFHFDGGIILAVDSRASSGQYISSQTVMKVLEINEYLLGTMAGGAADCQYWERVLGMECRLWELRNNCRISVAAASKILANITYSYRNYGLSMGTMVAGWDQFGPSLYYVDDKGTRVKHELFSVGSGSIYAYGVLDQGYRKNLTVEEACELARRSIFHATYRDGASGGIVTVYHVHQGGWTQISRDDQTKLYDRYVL
The experiment can be described thus: Trypanosoma cruzi proteasome chymotrypsin-like activity (TcProtChymo) assay. Note: in the data most compounds retested in dose-response had high values. It is filed as functional. The settings on record: 9.37 µM.

Experiment [8] is filed under the species Homo sapiens. The experiment can be described thus: To identify inhibition of the IFN signalling (Jak-Stat) pathway via expression of an eGFP reporter gene under the control of an IFN-stimulated response element (ISRE) containing MxA promoter. Type of experiment: functional. As to conditions: 30 µM.
In experiment [9] the target is T4, Tyrosyl-tRNA synthetase, putative (Trypanosoma cruzi (strain CL Brener)) (UniProt Q4DSP6).
T4 sequence (whole entry): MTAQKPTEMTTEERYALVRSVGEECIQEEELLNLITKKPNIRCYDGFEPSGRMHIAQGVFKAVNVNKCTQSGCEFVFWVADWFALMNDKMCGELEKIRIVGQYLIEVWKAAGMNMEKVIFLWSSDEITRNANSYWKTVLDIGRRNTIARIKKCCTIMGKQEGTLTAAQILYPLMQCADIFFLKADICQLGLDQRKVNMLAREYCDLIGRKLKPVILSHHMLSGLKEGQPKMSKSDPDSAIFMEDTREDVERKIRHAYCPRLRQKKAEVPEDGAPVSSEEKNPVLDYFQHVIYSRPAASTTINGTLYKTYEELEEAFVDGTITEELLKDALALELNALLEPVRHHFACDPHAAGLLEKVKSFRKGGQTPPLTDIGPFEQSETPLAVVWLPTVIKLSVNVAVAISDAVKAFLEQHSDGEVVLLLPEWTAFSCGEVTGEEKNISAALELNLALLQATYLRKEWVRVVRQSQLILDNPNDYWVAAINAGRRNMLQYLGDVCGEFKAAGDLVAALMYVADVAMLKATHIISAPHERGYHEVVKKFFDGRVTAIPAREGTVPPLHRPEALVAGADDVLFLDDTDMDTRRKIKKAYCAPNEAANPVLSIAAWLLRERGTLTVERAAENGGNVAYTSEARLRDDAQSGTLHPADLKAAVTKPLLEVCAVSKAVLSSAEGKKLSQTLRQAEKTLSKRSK
In words: Trypanosoma cruzi tyrosyl tRNA synthetase (TcYRS) _High Tyrosine SOP. Note: in the data most compounds retested in dose-response had high values. The settings on record: 30 µM. It is filed as functional.

Experiment [10] deals with T4, Tyrosyl-tRNA synthetase, putative (Trypanosoma cruzi (strain CL Brener)). The experiment can be described thus: Trypanosoma cruzi tyrosyl tRNA synthetase (TcYRS) SOP. It is filed as functional. As to conditions: 30 µM.
Experiment [11] addresses Chromo domain-containing protein 1 (Saccharomyces cerevisiae (strain ATCC 204508 / S288c) (Baker's yeast)) (UniProt P32657). In words: ScCHD-1 Enzyme Inhibition Assay. Note: in the data most compounds retested in dose-response had high values. The settings on record: 30 µM. Type of experiment: functional.

Chain of Chromo domain-containing protein 1 (Saccharomyces cerevisiae (strain ATCC 204508 / S288c) (Baker's yeast)) (P32657 whole entry, the tested form may be a part): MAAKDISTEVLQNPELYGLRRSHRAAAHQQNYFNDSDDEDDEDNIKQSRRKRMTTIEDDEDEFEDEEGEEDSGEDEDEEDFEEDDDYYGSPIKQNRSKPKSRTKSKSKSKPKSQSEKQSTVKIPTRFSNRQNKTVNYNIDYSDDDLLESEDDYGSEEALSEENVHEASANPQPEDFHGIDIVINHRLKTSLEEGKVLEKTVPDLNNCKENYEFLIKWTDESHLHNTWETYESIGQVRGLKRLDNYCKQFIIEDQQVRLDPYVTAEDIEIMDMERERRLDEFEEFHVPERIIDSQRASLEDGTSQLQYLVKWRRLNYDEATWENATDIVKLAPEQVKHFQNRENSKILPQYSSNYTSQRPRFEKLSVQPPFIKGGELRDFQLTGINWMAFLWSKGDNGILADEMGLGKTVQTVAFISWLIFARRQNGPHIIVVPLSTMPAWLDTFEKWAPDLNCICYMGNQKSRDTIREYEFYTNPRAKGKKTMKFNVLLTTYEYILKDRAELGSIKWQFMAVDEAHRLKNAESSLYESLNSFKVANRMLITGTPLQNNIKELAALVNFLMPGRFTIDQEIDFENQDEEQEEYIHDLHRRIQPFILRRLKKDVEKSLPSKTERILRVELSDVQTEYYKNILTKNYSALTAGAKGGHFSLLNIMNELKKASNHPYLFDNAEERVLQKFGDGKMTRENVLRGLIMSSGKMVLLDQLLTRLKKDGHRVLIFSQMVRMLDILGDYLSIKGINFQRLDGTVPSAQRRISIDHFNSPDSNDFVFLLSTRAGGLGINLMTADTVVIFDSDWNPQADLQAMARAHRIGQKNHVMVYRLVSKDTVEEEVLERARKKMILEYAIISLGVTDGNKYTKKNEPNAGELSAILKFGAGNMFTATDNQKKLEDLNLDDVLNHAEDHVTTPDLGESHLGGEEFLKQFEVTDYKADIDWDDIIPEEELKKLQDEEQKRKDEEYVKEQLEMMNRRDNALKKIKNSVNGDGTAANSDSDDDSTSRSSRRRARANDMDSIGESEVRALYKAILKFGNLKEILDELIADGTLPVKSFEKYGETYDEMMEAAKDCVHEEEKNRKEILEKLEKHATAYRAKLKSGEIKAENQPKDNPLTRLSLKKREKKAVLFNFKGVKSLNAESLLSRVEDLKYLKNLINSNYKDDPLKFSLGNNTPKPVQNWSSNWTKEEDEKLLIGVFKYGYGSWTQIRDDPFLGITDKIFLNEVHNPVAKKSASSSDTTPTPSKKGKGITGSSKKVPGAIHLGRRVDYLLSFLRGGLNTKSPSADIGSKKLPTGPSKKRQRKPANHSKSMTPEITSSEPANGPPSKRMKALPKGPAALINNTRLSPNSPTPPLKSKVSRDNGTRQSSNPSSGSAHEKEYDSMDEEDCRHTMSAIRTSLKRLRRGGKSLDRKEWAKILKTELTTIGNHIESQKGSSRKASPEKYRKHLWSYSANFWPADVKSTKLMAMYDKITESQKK
Chain of Sialic acid-binding Ig-like lectin 9 (Homo sapiens) (Q9Y336 whole entry): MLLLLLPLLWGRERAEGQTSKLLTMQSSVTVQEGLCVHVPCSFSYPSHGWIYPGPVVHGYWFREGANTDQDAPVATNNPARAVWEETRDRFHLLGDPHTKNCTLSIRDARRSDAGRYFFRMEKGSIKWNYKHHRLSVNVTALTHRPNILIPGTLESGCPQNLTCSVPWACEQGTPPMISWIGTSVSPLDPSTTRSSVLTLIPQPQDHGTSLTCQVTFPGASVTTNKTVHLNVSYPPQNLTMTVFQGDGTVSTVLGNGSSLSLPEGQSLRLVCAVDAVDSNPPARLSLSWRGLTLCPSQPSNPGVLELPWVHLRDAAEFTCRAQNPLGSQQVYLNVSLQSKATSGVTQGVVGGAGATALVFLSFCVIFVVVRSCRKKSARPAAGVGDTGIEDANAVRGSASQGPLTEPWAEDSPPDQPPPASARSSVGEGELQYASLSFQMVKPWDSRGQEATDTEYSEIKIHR

With `Cc1nn(C)c(C)c1C1CCCN1Cc1nc(-c2ccco2)no1` (stereo unspecified), the Percent Effect in experiment [1] is -1.05%; in experiment [2] it was 10.8%; in [3], -11.3%; in experiment [4] it was 7.16%; in [5] it was 4.18%; in experiment [6], -2.03%. The Percent Effect is 3.23% in experiment [7]; 26.2% in experiment [8]; 10.9% in experiment [9]; 23.2% in experiment [10]; -7.01% in experiment [11].
On to `CC(C)CCN1CCC2(CC1)CN(C(=O)c1cnccn1)CCO2`, for which the Percent Effect in experiment [1] is -4.82%; in [2], 2.67%; in experiment [3], 2.65%; in experiment [4], 7.36%; in experiment [5], 0.772%; in experiment [6], -57.9%. For the same compound, the Percent Effect is 0.855% in experiment [7]; -13.7% in [8]; 4.17% in [9]; 12.5% in [10]; -3.24% in experiment [11].
As to `COc1cc(CN2CC[C@@]3(CCCO3)[C@@H](O)C2)ccc1F`, the Percent Effect in [1] is -3.6%; in experiment [2], 14.9%; in experiment [3], 6.46%; in experiment [4] it was -2.68%; in experiment [5], 2.96%; in experiment [6] it was 0.696%. The Percent Effect in [7] was 3.74%; in experiment [8] it was -18.1%; in [9], 6.45%; in experiment [10], 16.9%; in [11], -12.2%.
Consider `CSCCC(=O)N1CCCC1c1ccsc1` (stereo unspecified), for which the Percent Effect in experiment [1] was 0.213%; in [2], 9.72%; in experiment [3] it was 0.426%; in experiment [4], -10.9%; in experiment [5] it was -4.76%; in [6] it was -1.32%. Moreover, the Percent Effect in [7] was 18.8%; in experiment [8] it was 30.2%; in experiment [9], 4.21%; in experiment [10] it was 0%; in experiment [11], 103%.
On to `COC(=O)C(c1cc(F)ccc1F)N(C)C(=O)c1ccnc(C)n1` (stereo unspecified), for which the Percent Effect in experiment [1] was -4.44%; in experiment [2], -46.8%; in experiment [3], 8.88%; in [4] it was 3.63%; in [5] it was -2.77%; in [6] it was 0.645%. Moreover, the Percent Effect is 1.72% in experiment [7]; 18.2% in [8]; 7.29% in [9]; 15.2% in [10]; -3.25% in experiment [11].
Turning to `CCS(=O)(=O)CCNC(=O)c1ccc(-c2ccc(C)cc2)cc1F`, the Percent Effect in [1] was -3.31%; in experiment [2] it was 5.2%; in experiment [3] it was -1.14%; in experiment [4], 2.26%; in experiment [5], -2.26%; in experiment [6] it was -2.76%. Moreover, the Percent Effect in experiment [7] was 14.6%; in experiment [8], 18.8%; in experiment [9], -14%; in experiment [10] it was 1.24%; in experiment [11], 2.27%.
As for `COc1ccc(CN2C[C@H]3CC[C@](O)(c4ccc(C)cn4)[C@H]3C2)c(F)c1`, the Percent Effect in experiment [1] was -5%; in experiment [2], 6.76%; in experiment [3], 15.2%; in experiment [4], 2.69%; in experiment [5], -2.77%; in experiment [6], -1.16%. Further, the Percent Effect is -1.56% in [7]; 13.7% in experiment [8]; 5.38% in experiment [9]; 6.49% in [10]; -8.01% in [11].
`O=C(O)CC1CN(Cc2ccccc2)CCO1` (stereo unspecified): the Percent Effect is -6.06% in [1]; 5.41% in experiment [2]; 5.19% in experiment [3]; -3.59% in experiment [4]; -5.27% in [5]; 2.08% in experiment [6]. Moreover, the Percent Effect is 14.3% in [7]; 6.89% in experiment [8]; 8.91% in experiment [9]; 8.54% in [10]; -5.29% in [11].
Regarding `CNS(=O)(=O)c1cccc(C(C)NCc2nccn2C(C)C)c1` (stereo unspecified), the Percent Effect was -0.324% in experiment [1]; 13.5% in experiment [2]; -9.13% in experiment [3]; -6.24% in experiment [4]; -0.781% in [5]; 16.2% in experiment [6]. Also, the Percent Effect in experiment [7] was found to be 16.3%; in [8], 10.9%; in experiment [9], 10.9%; in experiment [10], 15.8%; in experiment [11] it was 2.31%.
Turning to `O=C(CCc1cscn1)N1CCCC(c2ccn[nH]2)C1` (stereo unspecified), the Percent Effect is -3.73% in experiment [1]; -5.2% in [2]; 4.11% in experiment [3]; 6.88% in experiment [4]; -2.62% in experiment [5]; 1.07% in experiment [6]. The Percent Effect is 5.91% in [7]; 15.7% in [8]; 2.91% in experiment [9]; 0% in experiment [10]; -3.79% in experiment [11].
Consider `CC(OCC1CC1)C(=O)N1CCCN(Cc2nccn2C)CC1` (stereo unspecified), for which the Percent Effect in [1] was 0.276%; in [2], 13.9%; in [3], -2.47%; in experiment [4], -3.62%; in experiment [5] it was -5.64%; in [6] it was 1.07%. Also, the Percent Effect was 19.4% in [7]; 10.6% in experiment [8]; 3.12% in experiment [9]; 7.59% in experiment [10]; -24.1% in experiment [11].
